Source: PubChem BioAssay AID504840 (Johns Hopkins Ion Channel Center, 2011)
Among all 1,500 compounds or so, about 890 (59%) were called active.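 Rule for the calls: active = inhibition of the choline-evoked signal at any tested dose together with a fitted dose-response curve; inactive = no inhibition at any dose or no curve.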 The set was probably picked from earlier hits. Only a sample is shown. Entries with a potency or affinity are not part of this list.

These molecules were tested against High affinity choline transporter 1 (Homo sapiens) (UniProt Q9GZV3) (assay: CHT inhibitors, dose response, cell-based, 5-point CRC, membrane potential dye (AID 504840;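 note: 0% = buffer-only response and 100% = EC90 choline response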)). Conditions: HEK293-CHT, choline-induced depolarization, CHT with LV-to-AA double alanine mutation; series mostly up to 37 µM; inhibition: at the top concentration.
Chain of High affinity choline transporter 1 (Homo sapiens) (Q9GZV3 whole entry, looked up): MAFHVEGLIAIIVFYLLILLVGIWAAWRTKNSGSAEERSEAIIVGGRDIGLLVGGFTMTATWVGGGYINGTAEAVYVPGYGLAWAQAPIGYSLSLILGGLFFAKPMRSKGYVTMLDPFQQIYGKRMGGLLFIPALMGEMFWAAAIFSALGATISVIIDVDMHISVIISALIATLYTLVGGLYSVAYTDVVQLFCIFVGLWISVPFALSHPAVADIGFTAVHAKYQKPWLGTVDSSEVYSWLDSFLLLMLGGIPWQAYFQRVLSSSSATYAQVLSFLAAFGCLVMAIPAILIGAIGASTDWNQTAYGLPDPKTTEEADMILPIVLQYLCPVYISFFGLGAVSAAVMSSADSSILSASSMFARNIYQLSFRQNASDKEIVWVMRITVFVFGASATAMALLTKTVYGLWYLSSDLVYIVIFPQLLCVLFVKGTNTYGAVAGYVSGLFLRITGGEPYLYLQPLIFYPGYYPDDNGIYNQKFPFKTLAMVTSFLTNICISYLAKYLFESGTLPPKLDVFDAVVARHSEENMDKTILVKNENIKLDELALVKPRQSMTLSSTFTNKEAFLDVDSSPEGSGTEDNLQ

inhibition, inactive:
Cc1cc(=O)[nH]c(SCC(=O)/C=C2\N(C)c3ccccc3C2(C)C)n1 36.3%, CC(=O)Oc1ccc(C(=O)Nc2ccc(S(=O)(=O)NCC3CCCO3)cc2)cc1 (stereo not drawn) 30.6%, Cn1cnnc1Sc1ccc(C(=O)NCCC(c2ccccc2)c2ccccc2)cc1[N+](=O)[O-] 67%, COc1cc(C(=O)NC(=S)NNC(=O)[C@H]2C[C@@H]2c2ccccc2)cc(OC)c1OC 9.51%, Cc1ccc(N2CC(C(=O)Nc3ncc([N+](=O)[O-])s3)CC2=O)cc1 (stereo not drawn) 34.5%, O=C(Nc1ncc([N+](=O)[O-])s1)C1CC(=O)N(c2ccc(F)cc2)C1 (stereo not drawn) 50.3%, CCCCCC(=O)c1ccc(O)cc1O 43.6%, CCN(CC)CCCNC(=O)c1cn(CC)c2ccc(S(=O)(=O)N(C)C3CCCCC3)cc2c1=O 51.1%, CCCCn1c(SCc2nnc(-c3ccccc3)o2)nc2c1c(=O)n(C)c(=O)n2C 23.6%, Cn1nc(C(=O)NCCCN2CCCCC2)c2c1-c1ccccc1SC2 62.5%, CC1CCCC(C)N1CCCNC(=O)c1ccc2c(c1)NC(=O)c1ccccc1S2 (stereo not drawn) 58.5%, CCCCCCCCCCCCN1[C@@H](CC(=O)O)c2cc(C(F)(F)F)ccc2S1(=O)=O 40%, CN(Cc1ccccc1F)C(=O)CCCNC(=O)c1ccc(Cl)cc1 47%, Cn1c2ccccc2c(=O)c2c(O)cccc21 15.4%, O=C(c1cnn2c(C(F)(F)F)cc(-c3cccs3)nc12)N1CCN(Cc2ccccc2)CC1 36.1%, C#CCNc1c2c(nc3ncnn13)CC(C)CC2 (stereo not drawn) 35.4%, CC(C)Cn1c(N)c(C(=O)COC(=O)CCNS(=O)(=O)c2ccccc2)c(=O)n(C)c1=O 65%, Cc1ccccc1OCCC(=O)OCC(=O)c1c(N)n(CC(C)C)c(=O)n(C)c1=O 69.1%, CCc1c(C)nc2ncnn2c1NCCc1ccc(Cl)cc1 28.3%, O=C(C1CCN(S(=O)(=O)c2ccc3ccccc3c2)CC1)N1CCN(c2ncccn2)CC1 47.8%, CCn1c(N2CCN(S(=O)(=O)c3ccc(OC)cc3)CC2)nc2ccccc21 56.7%, O=C(COc1ccccc1/C=C1\SC(=O)NC1=O)Nc1ccccc1 52.7%, CCN(CC)C(=O)CSc1nc2ccc(NC(=O)CSc3nccn3C)cc2s1 79.5%, Cc1ccc2c(c1)N(S(=O)(=O)c1ccc(CN3C(=O)c4cccnc4C3=O)s1)CCO2 28.7%, O=C(Cn1nc(-c2ccccc2)ccc1=O)NCc1ccc(F)cc1 55.3%, O=[N+]([O-])c1cc(-c2ncccn2)c([N+](=O)[O-])s1 49.9%, Cc1cc(C(=O)CSc2n[nH]c(N)n2)c(C)n1-c1ccc(F)cc1 24.1%, Cn1c(CN2CCCC2)c(C#N)c2ccccc21 30.8%, NS(=O)(=O)c1ccc(CCNCc2cc(Cl)ccc2OCc2ccccc2)cc1 16.5%, Cc1cccc(NC(=O)c2ccccc2O)c1C 38%, Cc1nnc(SC(C)C(=O)Nc2sc3c(c2C#N)CCCC3)[nH]c1=O (stereo not drawn) 23.2%, CCOC(=O)C1CCN(C(=O)CSCc2nc(-c3ccc(OCC)cc3)oc2C)CC1 41.5%, Cc1nc([N+](=O)[O-])c(Br)n1Cc1ccccc1 30.2%
